From PubChem BioAssay
Only some compounds are listed: those with a hit (about 12% of all), similar ones and a draw of the others.
PLK1 PBD inh: inhibitors of human PLK1 polo-box domain binding | P53350 | Plk1 PBD binding of FITC phosphopeptide, fluorescence polarization | Potency, µM, inactives show max response, negative = inhibition, usual class: inhibitors | actives 2.8% (n = 360,000) | AID 720504; further: potency means the concentration at half of the fitted maximal effect; series mostly up to about 57 µM; on the % scale 0 is the no-effect control and ±100 the full control effect; nearly all actives have a fitted effect of over 65% in size
PI5P4Ka inh: inhibitors of human PI5P4K alpha; P48426; PI5P4Kalpha enzyme, ADP-Glo luminescence, 60 min; active compounds read low; max response, %; actives 1.2% (n = 330,000); AID 652105; active means max response of -50% or lower; inconclusive means between -30% and -50%; inactive means -30% or higher; further: value at the top dose of about 77 µM; on the % scale 0 is the no-effect control and ±100 the full control effect
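Controls without substrate or without enzyme flank wells where PI5P4Kalpha converts substrate using 5 microM ATP (final). Incubation lasts 60 minutes at room temperature; ADP formed is read by ADP-Glo luminescence.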
G9a block: blocks human histone lysine methyltransferase G9a | G9a H3K9 monomethylation, AlphaScreen, 2 h | Potency, µM (top dose mostly 102 µM), for the others: at the top dose activity, negative = inhibition, most hits filed as inhibitors | actives 8.8% (n = 350,000); further: potency means the concentration at half of the fitted maximal effect; on the % scale 0 is the no-effect control and ±100 the full control effect; nearly all actives have a fitted effect of over 75% in size
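G9a (20 nM) preincubated 15 min RT with compounds, then 500 nM biotinylated H3K9 peptide and 20 uM SAM added; 2 h RT reaction. Monomethyl-H3K9 product detected by AlphaScreen with anti-H3K9me1 antibody, streptavidin donor and anti-rabbit IgG acceptor beads.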
HP1b binding inh: blocks HP1-beta chromodomain binding to methylated histone tails. actives 0.56% (n = 390,000). P83916. Potency, µM (series often up to 114 µM), without a hit: top-dose activity change, negative = inhibition, most hits filed as inhibitors. AlphaScreen HP1-beta / biotin-H3K9me3 peptide binding; further: potency means the concentration at half of the fitted maximal effect; nearly all actives have a fitted effect of over 70% in size
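Compound inhibition of the preformed complex between 50 nM HP1-beta and 50 nM biotinylated H3K9me3 peptide was read by AlphaScreen. Buffer was PBS pH 7.4 with 0.01% Tween-20. Incubations ran 30 min at room temperature, with 10 ug/mL donor/acceptor beads.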
JMJD2A Tudor inh: inhibitors of human JMJD2A Tudor domain. AlphaScreen JMJD2A-Tudor / H3K4me3 peptide binding. actives 4.4% (n = 390,000). Potency, µM (highest dose often 114 µM), inactives show at the highest dose activity change, negative = inhibition, hits mostly inhibitors. O75164. AID 504339; further: potency means the concentration at half of the fitted maximal effect; on the % scale 0 is the no-effect control and ±100 the full control effect; nearly all actives have a fitted effect of over 50% in size
Target sequence (O75164 whole entry, looked up, the tested form may be a part): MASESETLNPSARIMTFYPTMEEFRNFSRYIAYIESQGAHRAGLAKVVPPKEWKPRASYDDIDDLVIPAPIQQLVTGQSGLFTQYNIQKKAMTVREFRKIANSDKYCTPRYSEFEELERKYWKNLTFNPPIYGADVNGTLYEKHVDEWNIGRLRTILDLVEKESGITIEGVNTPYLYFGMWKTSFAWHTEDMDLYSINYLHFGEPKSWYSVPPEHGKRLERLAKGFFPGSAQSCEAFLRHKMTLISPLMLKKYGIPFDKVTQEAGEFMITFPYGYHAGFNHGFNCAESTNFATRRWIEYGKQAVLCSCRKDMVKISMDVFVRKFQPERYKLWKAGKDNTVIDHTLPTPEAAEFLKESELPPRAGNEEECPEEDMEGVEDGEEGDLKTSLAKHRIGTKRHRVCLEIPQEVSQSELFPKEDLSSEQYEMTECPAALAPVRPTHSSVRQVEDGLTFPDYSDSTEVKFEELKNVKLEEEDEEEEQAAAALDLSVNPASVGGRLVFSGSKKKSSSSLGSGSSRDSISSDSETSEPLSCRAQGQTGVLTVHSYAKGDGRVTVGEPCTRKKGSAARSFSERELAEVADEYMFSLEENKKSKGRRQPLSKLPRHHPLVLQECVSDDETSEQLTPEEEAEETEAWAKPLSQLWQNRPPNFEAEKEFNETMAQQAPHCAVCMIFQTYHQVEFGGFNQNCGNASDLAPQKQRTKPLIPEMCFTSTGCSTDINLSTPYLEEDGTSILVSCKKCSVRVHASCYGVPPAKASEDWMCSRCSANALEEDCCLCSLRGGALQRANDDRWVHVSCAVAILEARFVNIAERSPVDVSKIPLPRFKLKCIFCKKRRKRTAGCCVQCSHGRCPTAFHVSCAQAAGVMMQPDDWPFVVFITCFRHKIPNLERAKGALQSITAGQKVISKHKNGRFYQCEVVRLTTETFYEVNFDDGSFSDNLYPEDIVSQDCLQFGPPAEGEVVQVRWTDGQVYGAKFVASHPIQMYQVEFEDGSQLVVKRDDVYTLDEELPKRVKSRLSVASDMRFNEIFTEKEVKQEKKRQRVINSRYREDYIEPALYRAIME
BAZ2B block: blocks human BAZ2B; AlphaScreen BAZ2B-H3K14Ac peptide displacement; Q9UIF8; actives 4.4% (n = 360,000); Potency, µM (top dose mostly 114 µM), inactives show at the highest dose activity change, negative = inhibition, actives largely listed as inhibitors; further: potency means the concentration at half of the fitted maximal effect; on the % scale 0 is the no-effect control and ±100 the full control effect; nearly all actives have a fitted effect of over 60% in size
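In this displacement format the biotinylated H3(5-23) peptide acetylated at Lys14 serves as ligand at 50 nM, with BAZ2B at 50 nM in PBS pH 7.4 containing 0.01% Tween-20. Donor and acceptor beads are 10 ug/mL final.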
Numbers without * were called inactive; ? = inconclusive; . = not tested or not shown; [ ] = dose if it differs, or a comment. Unless noted, the call rests on the fitted dose curve; in most records, active means well fitted curve in the direction sought with a large enough effect; inconclusive means small, poorly fitted or top-dose-only effect, or another doubt; inactive means no such curve, though single readings can be large; an effect the other way counts as inactive or inconclusive.

SMILES	PLK1 PBD inh	PI5P4Ka inh	G9a block	HP1b binding inh	JMJD2A Tudor inh	BAZ2B block
O=C(COC(=O)/C=C/c1ccc(F)cc1)Nc1cccc(S(=O)(=O)N2CCCC2)c1	3.9%	0.7	-5.4%	29.4%	-5.1%	-18.9%
CCC(C)NC(=O)Cn1ncc2c(C)n(Cc3ccc(F)cc3)c(C)c2c1=O (stereo not drawn)	.	.	6.1%[59 µM]	15.0%	-15.8%	-7.4%
CCn1c2ccccc2c2cc(Nc3cc(C)nc4ncnn34)ccc21	-7.6%	-19.1	44.7µM*	-5.1%	?	-29.8%
O=C(NC(=S)Nc1cccc(O)c1)c1ccco1	-14.4%	-26.9	50.1µM*	14.1%	-16.9%	-20.0%
Cc1cc(C)n(CC(C)NC(=O)c2cc(COc3c(F)cccc3F)on2)n1 (stereo not drawn)	18.9µM*	-14.0	.	-22.8%	?	9.2%
Cc1cc(C)c2ccc(C)[n+]([O-])c2c1O	-9.3%	.	12.6µM*	8.3%	-16.3%	?
c1ccc2c(c1)NCCS2	?	1.5	16.4%[0.501 µM]	-25.7%	50.1µM*	50.1µM*
COc1cc(/C=N/n2c(=S)[nH]nc(C)c2=O)cc([N+](=O)[O-])c1O	-2.1%	-56.9*	11.3%	37.5%	?	-19.1%
N#Cc1c(N)oc(-c2ccco2)c1-c1ccco1	-14.3%	?	44.7µM*	-6.6%	?	?
CC(=O)c1cc(Cl)ccc1OCC(=O)Nc1cccc(S(=O)(=O)N2CCCC2)c1	7.0%	1.1	7.08µM*	31.6%	1.3%	21.1%
Cc1cccc(C(=O)NNc2ncnc3c2cnn3-c2ccc(C)cc2C)c1	.	.	13.4%[59 µM]	65.8%	-26.0%	12.9%
O=S1(=O)c2ccccc2N=NN1Cc1ccc(Cl)cc1	?	-23.4	0.631µM*	-18.2%	79.4µM*	?
O=C(CCS(=O)(=O)c1cccc2nsnc12)NC1CCCCCC1	-27.4%	-7.3	39.8µM*	13.7%	-10.8%	-1.4%[57.1 µM]
Cn1c(SCC(=O)N2CCN(c3ccccc3)CC2)nnc1-c1ccco1	-6.5%	.	28.3%	34.4%	-15.0%	-26.2%
O=C(c1ccc(Sc2ccccc2)c([N+](=O)[O-])c1)N1CCOCC1	-13.3%	-2.1	-7.1%	-5.8%	-32.4%	-25.7%
O=C(CSc1ccc([N+](=O)[O-])cc1)Nc1cccc(S(=O)(=O)Nc2ccccc2F)c1	9.47µM*	?	?	?	?	-31.0%
O=C(Nc1nc(NC(=O)c2ccco2)n(-c2ccccc2)n1)c1ccccc1	-0.5%	.	35.3%[12.7 µM]	44.6%	-9.2%	44.7µM*
Cc1ccc(NC(=O)Cn2cc(C(=O)c3cccs3)c3ccccc32)cc1C	.	.	-20.1%[59 µM]	37.5%	-14.4%	-13.5%
O=C(c1cncc(Br)c1)N1CCN(S(=O)(=O)c2ccccc2)CC1	-2.3%	-2.1	8.2%	0.2%	-17.1%	-0.5%
COc1ccc(C2C=C(c3ccccc3)Nc3nc(NC(=O)/C=C/c4ccc(F)cc4)nn32)cc1 (stereo not drawn)	.	.	-33.6%[59 µM]	45.7%	-3.6%	-3.8%
Cc1cc(C)cc(-n2ncc3c2CCCC3NC(=O)CN2CCCC2=O)c1 (stereo not drawn)	29.9µM*	3.5	15.3%[0.501 µM]	9.5%	?	-7.2%
Oc1cccnc1CCc1ccccc1	-2.1%	0.3	.	16.7%	-1.4%	-3.3%
COc1ccccc1CN1CCN(C2CCN(C(=O)Nc3ccccc3)CC2)C(=O)C1=O	.	.	-2.8%[12.7 µM]	45.1%	9.9%	0.0%
COc1ccc2cc(S(=O)(=O)N3CCCC(C)C3)ccc2c1 (stereo not drawn)	26.7µM*	2.9	21.4%	-3.3%[57 µM]	-3.7%	1.4%
CCCCN(C)S(=O)(=O)c1ccc(C(=O)N(CCN(C)C)c2nc3ccc(C)cc3s2)cc1	-8.8%	0.1	39.8µM*	2.8%	?	?
SMILES	PLK1 PBD inh	PI5P4Ka inh	G9a block	HP1b binding inh	JMJD2A Tudor inh	BAZ2B block
COc1ccc(N2CCN(CC(=O)NCc3ccc(Cl)cc3)CC2)cc1	15µM*	-5.1	.	-16.7%	?	?
CC(CN1CC(=O)NC(=O)C1)N1CC(=O)NC(=O)C1 (stereo not drawn)	?	-7.3	2.82µM*	.	.	.
C=CCNC(=S)Nc1ccc2nsnc2c1	-3.7%	10.5	6.3%[59 µM]	38.0%	-10.1%	5.2%
O=C1c2cccc([N+](=O)[O-])c2C(=O)N1C1CCCCC1	-9.1%	1.5	.	3.9%	-30.8%	-13.0%
CC[C@@H]1Cc2[nH]c(=O)[nH]c(=O)c2[C@H](c2ccc(Cl)cc2)O1	3.5%	-2.1	.	.	.	.
Cc1cccc(C)c1-n1ncc(C(=O)N2CCN(c3ccccn3)CC2)c1C1CCN(C(=O)OC(C)(C)C)CC1	.	.	-32.8%[59 µM]	15.2%	-18.1%	-4.4%[57.1 µM]
CCOc1ccc(CCNC(=O)C2CC(C)=CCC2C(=O)O)cc1OCC (stereo not drawn)	?	2.6	22.4µM*	?	25.1µM*	50.1µM*
CCOc1ccccc1N1CCN(S(=O)(=O)CC)CC1	26.7µM*	-1.4	39.8µM*	9.0%	-18.4%	-4.5%
Oc1ccc(-c2csc(Nc3ccccn3)n2)cc1	6.9%	4.8	70.8µM*	2.7%	-27.1%	?
CC(C)c1ccc(N2C(=O)CSC23C(=O)N(C)c2ccccc23)cc1 (stereo not drawn)	.	.	-44.1%[59 µM]	4.6%	-10.0%	-19.1%
CCCCNC(=O)c1nc(C2CCN(S(=O)(=O)c3cccc(C(F)(F)F)c3)CC2)oc1-c1ccccc1	-3.8%	7.7	.	.	.	.
Cc1cc2ccccc2n1CCNC(=O)c1ccc(Br)o1	-24.6%	-28.2	35.5µM*	?	?	?
COCCCNC(=O)C(=O)NCCCOC(C)C	-11.1%	1.2	4.6%[59 µM]	35.1%	5.62µM*	-2.3%
CC(/C=C/c1ccco1)=N\NC(=O)CNc1ccc2ccccc2c1	-6.9%	-23.8	5.62µM*	-20.0%	?	35.5µM*
CCCCN(C=O)c1c(CC)nc2c(OCCOc3ccc(F)cc3)cccn12	-2.9%	-5.9	.	.	.	.
CN(Cc1ccccc1)C(=O)[C@@H]1CCCN1C(=O)[C@@H]1CCCN1C(=O)c1ccc(Cl)cc1	2.7%	-2.9	.	.	.	.
CCN(c1ccccc1)S(=O)(=O)c1csc(C(N)=O)c1	26.7µM*	-5.3	8.3%	-2.2%	?	-8.8%
